IL1B secr inh: blocks inflammasome-driven IL-1 beta release; THP-1 LPS/ATP IL-1B secretion, AlphaLISA, 16 h; active compounds read low; activity change, % at 57.5 µM; 360,000 compounds, 4.7% hits; in the data active means activity change below about -50%; inconclusive means mostly about -30% to -49%; further: on the % scale 0 is the no-effect control and ±100 the full control effect
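Secreted IL-1B measured by AlphaLISA bead assay after 16 h compound exposure of THP-1 cells; compounds (final up to 57.5 uM) added 1 h before LPS (250 ng/mL) and ATP (1.25 mM) stimulation; lower signal means less secretion.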
ASM inhibitor: inhibitors of human secretory acid sphingomyelinase. placental ASM, HMU-PC fluorogenic substrate, 60 min. Potency, µM (highest dose often 57.5 µM), for the others: at the highest dose activity change, negative = inhibition, actives largely listed as inhibitors. P17405. 340,000 compounds, 0.006% hits; further: potency means the concentration at half of the fitted maximal effect
Target sequence (P17405 47-631 limits assumed): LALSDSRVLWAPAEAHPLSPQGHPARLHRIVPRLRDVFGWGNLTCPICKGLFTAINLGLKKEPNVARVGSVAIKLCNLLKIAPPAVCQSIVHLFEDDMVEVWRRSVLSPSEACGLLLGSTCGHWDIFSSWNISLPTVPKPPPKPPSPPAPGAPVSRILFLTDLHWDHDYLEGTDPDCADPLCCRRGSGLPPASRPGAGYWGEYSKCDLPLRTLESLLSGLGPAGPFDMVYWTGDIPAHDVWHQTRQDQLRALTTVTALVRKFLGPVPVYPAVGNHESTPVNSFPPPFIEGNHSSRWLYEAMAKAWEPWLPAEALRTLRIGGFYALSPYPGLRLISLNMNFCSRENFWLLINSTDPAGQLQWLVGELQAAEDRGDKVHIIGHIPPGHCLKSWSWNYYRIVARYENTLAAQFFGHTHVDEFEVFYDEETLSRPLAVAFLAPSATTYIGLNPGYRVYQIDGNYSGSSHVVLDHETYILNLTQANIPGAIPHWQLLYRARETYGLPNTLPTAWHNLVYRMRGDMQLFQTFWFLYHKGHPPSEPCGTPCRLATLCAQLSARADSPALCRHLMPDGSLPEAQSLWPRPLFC
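Human placenta-derived ASM preincubated with compound 10 min at room temperature, then reacted with 9 uM (final) fluorogenic HMU-PC substrate for 60 min at 37 C. Stop solution raises pH to 10; fluorescence read at Ex 386/Em 447 nm.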
DT40 TDP1 CPT: DT40-hTDP1 cell growth loss with CPT; chicken DT40 Tdp1-/-;hTDP1 cells + 20 nM CPT, ATP luminescence, 48 h; Potency, µM (top dose mostly 46.2 µM), inactives show at the highest dose activity change, negative = growth inhibition, usual class: inhibitors; 420,000 compounds, 12% hits; AID 686979; further: potency means the concentration at half of the fitted maximal effect; on the % scale 0 is the no-effect control and ±100 the full control effect; nearly all actives have a fitted effect of over 55% in size
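Cell growth measured by CellTiter-Glo luminescence after a minimum 48 h, 37 C compound exposure with 20 nM CPT in Tdp1-knockout DT40 cells stably expressing hTDP1, seeded 400/well; qHTS titration format.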
HepG2 viability: counter-screen for TGF-b inhibitors: cytotoxicity in HepG2 cells. HepG2 CAGA-GFP viability, ATP luminescence, 18 h. Potency, µM (top dose mostly 46.1 µM), inactives show top-dose activity change, negative = cytotoxicity, actives largely listed as cytotoxic. 410,000 compounds, 0.76% hits. AID 588856; further: potency means the concentration at half of the fitted maximal effect
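CellTiter-Glo luminescence gave cytotoxicity after 18 hours at 37 degrees C. The cells were HepG2 CAGA-GFP in 1% FBS DMEM, stimulated with 500 pg/mL TGF-beta after compound addition. %Activity was normalised to no-cell wells (complete cell-killing) and DMSO (no toxicity), and curves were fitted and classified.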
DT40 TDP1 no CPT: qHTS for Inhibitors of human tyrosyl-DNA phosphodiesterase 1 (TDP1): qHTS in cells in absence of CPT; DT40 Tdp1-/- hTDP1 cells, no CPT, ATP luminescence, 48 h; Potency, µM (highest dose often 46.2 µM), for inactives: at the top dose activity change, negative = growth inhibition, most hits filed as inhibitors; 420,000 compounds, 15% hits; AID 686978, 2013; further: potency means the concentration at half of the fitted maximal effect; on the % scale 0 is the no-effect control and ±100 the full control effect; nearly all actives have a fitted effect of over 55% in size
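Cells were dispensed at 400 per well, compounds added by pin tool, plates incubated ≥48 hr at 37 °C, then CellTiter-Glo added for 30 min at room temperature before luminescence reading. Line: DT40 Tdp1-/- complemented with hTDP1; camptothecin omitted.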
TGFb SMAD3 inh: TGF-b pathway inhibition; HepG2 CAGA-GFP TGF-b/SMAD3 reporter, GFP fluorescence, 18 h; TGF-beta stimulated, 500 pg/mL final; Potency, µM (doses to about 46.1 µM), without a hit: at the highest dose activity, negative = inhibition, actives largely listed as inhibitors; 410,000 compounds, 1.2% hits; further: potency means the concentration at half of the fitted maximal effect; on the % scale 0 is the no-effect control and ±100 the full control effect; nearly all actives have a fitted effect of over 65% in size
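TGF-beta reporter screen: HEPG2 CAGA-GFP, 1% FBS, 500 pg/mL TGF-beta final, 18 h; per-cell GFP summed per well; curves fitted and categorized by class.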
Starred values were filed as active, the others as inactive; i = inactive; ? = inconclusive; . = no result given; ! = not active in a repeat. In the library only some 19% were active in any assay of this set; here they are far more common. Unless noted, the call rests on the fitted dose curve; in most records, active means well fitted curve in the direction sought with a large enough effect; inconclusive means small, poorly fitted or top-dose-only effect, or another doubt; inactive means no such curve, though single readings can be large; an effect the other way counts as inactive or inconclusive.

SMILES	IL1B secr inh	ASM inhibitor	DT40 TDP1 CPT	HepG2 viability	DT40 TDP1 no CPT	TGFb SMAD3 inh
Cc1ccc(C)c(C(C)NC(=S)NC2CCCCC2)c1 (configuration not stated)	30.7	3.0%	25.9µM*	-37.2%	?	?
CCN(C[C@H]1N[C@@](C)(C(=O)OC)[C@H]2C(=O)N(Cc3ccccc3)C(=O)[C@@H]12)C(=O)Nc1ccc(Cl)cc1	108.9	?	?	-4.5%	?	-0.3%
Cc1nc(NC(=O)C(C)(C)C)sc1-c1csc(N)n1	-12.4	.	?	-1.4%	23.1µM*	3.6%
O=C(Nc1ccccc1)Nc1ccccc1	-1.0	-0.3%	18.4µM*!	-26.2%	?	-1.0%
Cc1ccc(NC(=O)Cn2cc(C(=O)c3ccco3)c3ccccc32)c(C)c1	.	.	?	-35.2%	?	?
CCOC(=O)C1(CCOc2ccccc2)CCN(Cc2ccncc2)CC1	-20.1	4.8%	?	-23.7%	25.9µM*	-12.3%
Cc1noc(C)c1C(=O)OCC(=O)NCCc1ccccc1	-4.3	3.9%	0.1%	5.3%	-5.8%	3.6%
Cc1ccc(NC(=O)Cn2cc(C=O)c3ccccc32)cc1C	29.5	-2.1%	?	-41.5%	?	?
COC(=O)[C@@]1(Sc2ccc(C)cc2)CC(=O)N(c2ccc3c(ccn3C)c2)[C@@H]1c1ccccc1	38.4	.	?	.	?	.
C=CCOC(=O)C1=C(C)NC(SCC(=O)N(CC)CC)=C(C#N)C1c1ccccc1 (configuration not stated)	-51.5*	4.9%	20.6µM*	-21.4%	20.6µM*	11.9%
COc1cc(C(O)c2nc(-c3cccs3)cs2)ccc1F (configuration not stated)	2.7	.	?	-8.9%	?	-0.6%
CO[C@@H]1[C@@H](O[C@@H]2O[C@H](C)[C@@H](O[C@H]3C[C@@](C)(O)[C@@H](OC(=O)CC(C)C)[C@H](C)O3)[C@H](N(C)C)[C@H]2O)[C@@H](CC=O)C[C@@H](C)[C@@H](O)/C=C/C=C/C[C@@H](C)OC(=O)C[C@H]1O	.	.	6.68µM*	.	5.96µM*	.
COc1ccc(-n2c(SCc3ccc([N+](=O)[O-])cc3)nnc2-c2ccc(C)cc2)cc1	-50.0*	-2.0%	?	-12.5%	?	-1.5%
CC(C)C[C@H]1CNC(=O)C(=O)N1C[C@H]1CCCN1C[C@H](CC(C)C)N1C[C@H](Cc2ccccc2)N(CC2CCCCC2)C(=O)C1=O	8.9	.	-2.3%	.	3.1%	.
CCc1nc2ccc(C(=O)N(C)CCCN(C)C)cn2c1N(C)Cc1cc2ccccc2s1	-9.2	.	?	-45.5%	20.6µM*	-16.5%
Cn1ccc2c(-c3ccc(C(=O)O)cc3)cc3c(c21)C1CCC3O1 (configuration not stated)	18.2	.	-3.9%	-21.5%	-14.4%	-26.5%
COC(=O)CC1COc2ccccc2N1C(=O)c1cc(OC)c(OC)c(OC)c1 (configuration not stated)	-2.8	4.4%	0.3%	-11.7%	-32.4%	-19.8%
COc1cc(NC(=O)Cn2c(=O)cc(C)c3c(C)nn(-c4ccc(C)cc4)c32)cc(OC)c1	.	.	-9.4%	7.0%	-14.2%	-11.6%
Cc1cccc(NC(=O)CN2CCN(C(=O)c3c(C)nn(Cc4ccccc4)c3C)CC2)c1C	8.1	8.3%	-23.9%	-4.4%	-23.1%	-10.5%
CC(/C=N/Nc1nc(N2CCCCC2)nc(N2CCCCC2)n1)=C\c1ccccc1	1.3	-2.6%	?	-0.4%	-24.0%	0.7%
Cc1ccc(Cl)cc1N1CCN(C(=O)c2cn(C)c3ccc(S(=O)(=O)N4CCCCC4)cc3c2=O)CC1	.	.	8.6%	-11.4%	6.0%	-10.8%
COc1cc2oc(=O)cc(-c3ccc(-c4ccc(F)c(Cl)c4)cc3)c2c(OC)c1OC	23.9	17.9%	18.4µM*	-4.8%	14.6µM*	?
Cc1ccc(S(=O)(=O)NNc2ccccc2)cc1	14.0	-0.6%	-20.7%	-9.2%	-1.0%	20.0%
COc1ccc(-c2csc(Nc3ccc(S(=O)(=O)Nc4cc(OC)nc(OC)n4)cc3)n2)cc1	-75.2*	-19.4%	1.1%	-11.1%	-3.2%	?
COC(=O)[C@@]1(Cc2ccc(F)cc2)[C@H]2c3cc(C(=O)N4CCCC4)n(C)c3C[C@H]2CN1C(=O)c1ccccc1	-53.6*	.	23.1µM*	.	16.4µM*	.
SMILES	IL1B secr inh	ASM inhibitor	DT40 TDP1 CPT	HepG2 viability	DT40 TDP1 no CPT	TGFb SMAD3 inh
CCOC(=O)c1c(NC(=O)C2COc3ccccc3O2)sc2c1CC(C)(C)NC2(C)C (configuration not stated)	?	-2.8%	13µM*	-45.6%	11.6µM*	-13.3%
COc1ccc(S(=O)(=O)c2cnc3cc(OC)c(OC)cc3c2N2CCCC(C)C2)cc1 (configuration not stated)	.	.	?	-21.7%	?	?
CSCCC(NC(=O)c1cccc([N+](=O)[O-])c1)C(=O)OCC(=O)N1CCCC1=O (configuration not stated)	4.8	2.3%	-4.8%	2.0%	-0.9%	-3.1%
CC(C)(C)OC(=O)N1CCC[C@H]1c1nnc(SCc2ccc(Cl)cc2Cl)o1	?	0.4%	?	-5.1%	14.6µM*	?
COCCCn1c(SCCc2ccccc2)nc2cc(OC)c(OC)cc2c1=N	-17.2	?	16.4µM*	-103.1%	13µM*	?
COc1ccc(S(=O)(=O)Nc2cccc(N(C)S(C)(=O)=O)c2)cc1C	10.2	6.0%	25.9µM*	3.9%	20.6µM*	-2.9%
Cc1ccc(NC(=O)COc2ncnc3ccccc23)cc1S(=O)(=O)N1CCOCC1	3.1	-1.2%	-31.0%	4.9%	?	15.1%
CCC(C(=O)NCc1ccc(OC)c(OC)c1)n1nc(C)c2c(C)n(-c3ccc(C)cc3)nc2c1=O (configuration not stated)	.	.	16.4µM*	-8.9%	23.1µM*	?
COc1ccc(CCn2c(SCCN3CCCCC3)nc3ccccc3c2=O)cc1OC	-28.3	0.5%	?	-25.9%	16.4µM*	11.8%
CC(=NO)c1ccc2c(c1)Cc1cc([N+](=O)[O-])ccc1-2	-9.3	-18.1%	?	-13.1%	13µM*	?
CCOCCCNC(=O)C1CCCN(S(=O)(=O)c2ccc(-n3cnnn3)cc2)C1 (configuration not stated)	9.2	-3.3%	0.2%	30.1%	-4.6%	29.3%
CC1CCCCC1NC(=O)CCn1c(=O)sc2ccccc21 (configuration not stated)	-2.8	0.3%	4.6%	14.0%	?	15.9%
